Results on five compounds are retold here after PubChem BioAssay (EPA / NIEHS).

The nature of test [1]: BSK_CASM3C_SRB: Viability Assessment in the BioMAP Diversity Plus: CASM3C Assay (AID 2283050).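 Further: total protein by SRB staining as cytotoxicity measure in parallel cultures; cells exposed to compound for 24 h.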 As to conditions: primary human coronary artery smooth muscle cells.
Read-out in test [2]: Thrombomodulin, THBD (gene 7056)
As to the kind of experiment: BSK_CASM3C_Thrombomodulin: BioMAP Diversity Plus: CASM3C Assay for Thrombomodulin Biomarker Activity (AID 2283051).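 Further: thrombomodulin protein level measured by ELISA 24 h after dosing.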 As to conditions: primary human coronary artery smooth muscle cells; actives raise or lower the signal.

Read-out in test [3]: Tissue Factor, F3 (gene 2152)
As to the kind of experiment: BSK_CASM3C_TissueFactor: BioMAP Diversity Plus: CASM3C Assay for Tissue Factor Biomarker Activity (AID 2283052).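 Further: cell surface tissue factor protein level read by ELISA.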 The settings on record: primary human coronary artery smooth muscle cells; actives raise or lower the signal.

Read-out in test [4]: Interferon-gamma inducible Protein 10 (IP10), CXCL10 (gene 3627)
As to the kind of experiment: BSK_hDFCGF_IP10: BioMAP Diversity Plus: hDFCGF Assay for Interferon-gamma inducible Protein 10 (IP10) Biomarker Activity (AID 2283053). The settings on record: primary human foreskin fibroblasts; actives raise or lower the signal. In short, it runs like this: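 Chemical-treated human skin fibroblasts (primary) were sampled at 24 h for IP-10 by ELISA. Both increases and decreases relative to DMSO were scored.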

Read-out in test [5]: Urokinase-type plasminogen activator receptor (uPAR), PLAUR (gene 5329)
As to the kind of experiment: BSK_CASM3C_uPAR: BioMAP Diversity Plus: CASM3C Assay for Urokinase-type plasminogen activator receptor (uPAR) Biomarker Activity (AID 2283054).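 Further: cell-surface uPAR protein level quantified by ELISA.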 As to conditions: primary human coronary artery smooth muscle cells; actives raise or lower the signal.

Read-out in test [6]: Vascular cell adhesion molecule 1 (VCAM1), VCAM1 (gene 7412)
Put plainly: BSK_CASM3C_VCAM1: BioMAP Diversity Plus: CASM3C Assay for Vascular cell adhesion molecule 1 (VCAM1) Biomarker Activity (AID 2283055).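 Further: VCAM-1 protein level quantified by ELISA on the cells.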 The settings on record: primary human coronary artery smooth muscle cells; actives raise or lower the signal.

Read-out in test [7]: Epidermal growth factor receptor (EGFR), EGFR (gene 1956)
Put plainly: BSK_hDFCGF_EGFR: BioMAP Diversity Plus: hDFCGF Assay for Epidermal growth factor receptor (EGFR) Biomarker Activity (AID 2283057). As to conditions: primary human foreskin fibroblasts; actives raise or lower the signal. In short, it runs like this:
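Cell-based multiplexed assay in primary human foreskin fibroblasts. EGFR is read by ELISA 24 h after treatment and compared with DMSO controls.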

Test [8] in a line: BSK_hDFCGF_Proliferation: Cell Proliferation Assessment in the BioMAP Diversity Plus: hDFCGF Assay (AID 2283059).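 Further: curves fitted for both rise and fall of signal versus DMSO baseline.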 The settings on record: primary human foreskin fibroblasts. In short, it runs like this:
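This proliferation readout used SRB total-protein staining of human foreskin fibroblasts […], normalized to DMSO with bidirectional curve fitting.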

Read-out in test [9]: Macrophage colony-stimulating factor (MCSF), CSF1 (gene 1435)
As to the kind of experiment: BSK_hDFCGF_MCSF: BioMAP Diversity Plus: hDFCGF Assay for Macrophage colony-stimulating factor (MCSF) Biomarker Activity (AID 2283060). The settings on record: primary human foreskin fibroblasts; actives raise or lower the signal. In short, it runs like this:
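Primary human foreskin fibroblasts dosed with chemical; 24 h later, M-CSF quantified by ELISA; curves fitted in both directions vs DMSO negative control.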

Test [10] in a line: BSK_hDFCGF_SRB: Viability Assessment in the BioMAP Diversity Plus: hDFCGF Assay (AID 2283061).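 Further: cells exposed to compound for 24 h before the read.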 As to conditions: primary human foreskin fibroblasts. In short, it runs like this:
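Readout is SRB absorbance at 560 nm, reflecting total protein in parallel cultures of human foreskin fibroblasts harvested 24 h after chemical dosing. Activity was fitted bidirectionally relative to DMSO.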

Read-out in test [11]: TIMP metallopeptidase inhibitor 1 (TIMP1), TIMP1 (gene 7076)
As to the kind of experiment: BSK_hDFCGF_TIMP1: BioMAP Diversity Plus: hDFCGF Assay for TIMP metallopeptidase inhibitor 1 (TIMP1) Biomarker Activity (AID 2283062). As to conditions: primary human foreskin fibroblasts; actives raise or lower the signal. In short, it runs like this: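 Human skin fibroblasts (primary), hDFCGF system; compound exposure 24 h; TIMP-1 by ELISA; bidirectional fit vs DMSO negative control; overt cytotoxicity by SRB in parallel wells.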

Read-out in test [12]: Monokine induced gamma interferon (MIG), CXCL9 (gene 4283)
Put plainly: BSK_hDFCGF_MIG: BioMAP Diversity Plus: hDFCGF Assay for Monokine induced gamma interferon (MIG) Biomarker Activity (AID 2283063). The settings on record: primary human foreskin fibroblasts; actives raise or lower the signal. In short, it runs like this: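 Chemicals were added to primary human foreskin fibroblast cultures, which were sampled 24 h later. MIG levels were then quantified by ELISA and responses fitted in both directions relative to DMSO.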

Read-out in test [13]: Matrix Metallopeptidase 1 (MMP1), MMP1 (gene 4312)
Put plainly: BSK_hDFCGF_MMP1: BioMAP Diversity Plus: hDFCGF Assay for Matrix Metallopeptidase 1 (MMP1) Biomarker Activity (AID 2283064). As to conditions: primary human foreskin fibroblasts; actives raise or lower the signal. In short, it runs like this:
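ELISA read-out of MMP1 from human foreskin fibroblasts (primary skin cells), 24 h post-dose. Gain or loss of signal was fitted bidirectionally versus DMSO negative control; cytotoxicity was checked by SRB in parallel cultures.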

Read-out in test [14]: Vascular cell adhesion molecule 1 (VCAM1), VCAM1 (gene 7412)
Put plainly: BSK_hDFCGF_VCAM1: BioMAP Diversity Plus: hDFCGF Assay for Vascular cell adhesion molecule 1 (VCAM1) Biomarker Activity (AID 2283065).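 On AC50: VCAM-1 protein level quantified by ELISA after 24 h chemical exposure.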 As to conditions: primary human foreskin fibroblasts; actives raise or lower the signal. In short, it runs like this: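 Human foreskin fibroblast primary cells, chemical exposure 24 h; VCAM-1 by ELISA; bidirectional fit, DMSO = negative control/baseline.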

Read-out in test [15]: Plasminogen activator inhibitor-1 (PAI1), SERPINE1 (gene 5054)
As to the kind of experiment: BSK_hDFCGF_PAI1: BioMAP Diversity Plus: hDFCGF Assay for Plasminogen activator inhibitor-1 (PAI1) Biomarker Activity (AID 2283066). As to conditions: primary human foreskin fibroblasts; actives raise or lower the signal. In short, it runs like this:
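Human skin fibroblast cultures receive chemical for 24 h before PAI-1 is measured by ELISA; signal changes are fitted bidirectionally against DMSO-treated wells.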

Read-out in test [16]: Intercellular Adhesion Molecule 1 (ICAM1), ICAM1 (gene 3383)
Put plainly: BSK_KF3CT_ICAM1: BioMAP Diversity Plus: KF3CT Assay for Intercellular Adhesion Molecule 1 (ICAM1) Biomarker Activity (AID 2283067). The settings on record: primary human keratinocytes with fibroblasts; actives raise or lower the signal. In short, it runs like this: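 ICAM-1 levels are measured by ELISA 24 h after dosing a primary human co-culture of keratinocytes and foreskin fibroblasts. Activity in either direction is fitted relative to DMSO vehicle.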

Read-out in test [17]: Interferon-gamma inducible Protein 10 (IP10), CXCL10 (gene 3627)
Put plainly: BSK_KF3CT_IP10: BioMAP Diversity Plus: KF3CT Assay for Interferon-gamma inducible Protein 10 (IP10) Biomarker Activity (AID 2283068). The settings on record: primary human keratinocytes with fibroblasts; actives raise or lower the signal. In short, it runs like this:
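Signal is secreted/surface IP-10 by ELISA in a human primary skin co-culture of keratinocytes and foreskin fibroblasts, taken 24 h post-dosing; DMSO served as negative control.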

Test [18] can be described thus: BSK_KF3CT_SRB: Viability Assessment in the BioMAP Diversity Plus: KF3CT Assay (AID 2283069).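 Further: total protein by sulforhodamine B staining as a cytotoxicity measure; read 24 h after compound addition; fitted for both signal gain and loss against DMSO baseline.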 As to conditions: primary human keratinocytes with fibroblasts. In short, it runs like this: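 SRB read-out at 560 nm (0.1% stain, TCA-fixed cells) gauges overt cytotoxicity in a human skin keratinocyte–fibroblast co-culture 24 h post-dosing. Signal change was fitted bidirectionally relative to DMSO control.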

Read-out in test [19]: Interleukin-8 (IL8), CXCL8 (gene 3576)
As to the kind of experiment: BSK_hDFCGF_IL8: BioMAP Diversity Plus: hDFCGF Assay for Interleukin-8 (IL8) Biomarker Activity (AID 2283058). The settings on record: primary human foreskin fibroblasts; actives raise or lower the signal. In short, it runs like this:
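Cells used are human skin primary fibroblasts. Chemical is added, cultures run 24 h, then IL-8 is quantified by ELISA, and gain or loss versus DMSO control is fitted in both directions.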

Calls of active or inactive are those of the source. How the source made its calls: active means hit-call score of the fitted dose curve at least 0.9, where 1 is the maximum; inactive means score below 0.9.

One may read the AC50 as the concentration at which the activity in the assay is half-maximal. On to `CC(C1CC1)C(O)(Cn1cncn1)c1ccc(Cl)cc1` (stereo unspecified), for which the result in [1], in test [2], in [3], in test [4], in test [5] and in [6] was inactive. Further, the outcome in test [7], in test [9], in test [10], in [11], in [12] and in [13] was inactive. Besides, the outcome in [14], in test [15], in [16], in [17] and in test [18] was inactive. For the same compound, in [8], the AC50 was 29.9 µM (active).

On to `COP(=O)(OC)SCn1c(=O)oc2cc(Cl)cnc21`, for which the AC50 in test [1] was 24.7 µM (active); in test [2] it was 5.31 µM (active); in test [4] it was 13 µM (active); in test [5], 35.5 µM (active); in [6], 20 µM (active); in test [8] it was 10.1 µM (active). The AC50 is 10.4 µM (active) in test [9]; 13.8 µM (active) in [10]; 12 µM (active) in test [11]; 19.3 µM (active) in test [12]; 30.6 µM (active) in test [13]; 16.3 µM (active) in [14]. Moreover, the AC50 in [15] was 17 µM (active); in test [16], 18 µM (active); in [17], 16.5 µM (active); in test [18], 14.9 µM (active). Further, the outcome in test [3] and in test [7] was inactive.

As to `CC(C)N(C(=O)SCC(Cl)=C(Cl)Cl)C(C)C`, the AC50 was 32.4 µM (active) in test [1]; 20 µM (active) in test [2]; 34 µM (active) in [4]; 28.4 µM (active) in [7]; 36.6 µM (active) in test [8]; 32 µM (active) in test [9]. The AC50 in test [10] was 33.8 µM (active); in test [11], 34.4 µM (active); in test [12], 33.8 µM (active); in test [13], 31.4 µM (active); in test [14] it was 34.8 µM (active); in test [15] it was 34.4 µM (active). Also, the concentration at half-maximal activity (AC50) was 29.8 µM (active) in [16], 36.3 µM (active) in test [17] and 32.5 µM (active) in test [18]. Besides, the outcome in [3], in test [5] and in test [6] was inactive.

For the compound `C#CC(C)(C)NC(=O)c1cc(Cl)cc(Cl)c1`, the outcome in [1], in test [2], in [3], in test [5], in [6] and in test [7] was inactive. Also, the result in test [8], in test [9], in test [10], in test [11], in test [12] and in [13] was inactive. The result in test [14], in [15], in test [16], in test [17] and in [18] was inactive. Further, in test [4], the AC50 is 4.25 µM (active).

As to `O=c1ccc(=O)[nH][nH]1`, the outcome in [1], in [2], in test [3], in [4], in [5] and in [6] was inactive. Further, the outcome in [7], in test [19], in test [8], in test [9], in test [10] and in test [11] was inactive. Further, the result in [12], in [13], in test [14], in [15], in [16] and in test [17] was inactive. The result in [18] was inactive.
